Values joined by “and” are separate entries in the source; they are usually repeats but may differ in a detail not shown here. Identical values can stand only once. Hit rate of the full screen: of about 5,500 compounds, about 2,000 (36%) were called active. Inconclusive results (about 18%) are left out. Rule as the data show it: active = normalized growth mostly below about 0.91 (no sharp cut-off); inconclusive = no clear call, values can overlap the other calls; inactive = mostly above about 0.92. Some of the results follow.
Assay: chemical genetic growth profiling, strain panel (AID 1159580);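 also: tested at 20 µM; growth read once vehicle control cultures reached saturation at 30 °C; 1 = growth at the plate median or of vehicle wells; lower values mean less growth of the strain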
Conditions: growth OD

Measured: normalized growth

NC/C=C/C(=O)O
inactive: S. cerevisiae deletion strains, locus YJR043C, strain POL32, hits give low values 1.04 | S. cerevisiae deletion strains, locus YJR075W, strain HOC1, hits give low values 1.01 | S. cerevisiae deletion strains, locus YKL009W, strain mrt4, hits give low values 1.03 | S. cerevisiae deletion strains, locus YKL068W, hits give low values 1.01 | S. cerevisiae deletion strains, locus YKL085W, strain MDH1 (second series), hits give low values 1.01 | S. cerevisiae deletion strains, locus YKL085W, strain MDH1, hits give low values 1.01 | S. cerevisiae deletion strains, locus YKL160W, strain elf1, hits give low values 0.981 | S. cerevisiae deletion strains, locus YKL190W, strain CNB1, hits give low values 1.02 | S. cerevisiae deletion strains, locus YKR001C, strain vps1, hits give low values 1.02 | S. cerevisiae deletion strains, locus YKR026C, strain gcn3, hits give low values 0.987 | S. cerevisiae deletion strains, locus YKR091W, strain srl3, hits give low values 1.01 | S. cerevisiae deletion strains, locus YLL001W, strain dnm1, hits give low values 1 | S. cerevisiae deletion strains, locus YLL026W, hits give low values 1 | S. cerevisiae deletion strains, locus YLL041C, strain sdh2, hits give low values 1.01 | S. cerevisiae deletion strains, locus YLR027C, strain aat2, hits give low values 1.01 | S. cerevisiae deletion strains, locus YLR039C, strain RIC1, hits give low values 1.07 | S. cerevisiae deletion strains, locus YLR058C, strain SHM2, hits give low values 1.02 | S. cerevisiae deletion strains, locus YLR102C, strain apc9, hits give low values 1.01 | S. cerevisiae deletion strains, locus YLR221C, strain rsa3, hits give low values 0.999 | S. cerevisiae deletion strains, locus YLR258W, strain gsy2, hits give low values 1.02 | S. cerevisiae deletion strains, locus YLR262C, strain YPT6 (second series), hits give low values 1.01 | S. cerevisiae deletion strains, locus YLR262C, strain YPT6, hits give low values 1.03 | S. cerevisiae deletion strains, locus YLR268W, strain sec22, hits give low values 0.98 | S. cerevisiae deletion strains, locus YLR320W, strain mms22, hits give low values 1.01 | S. cerevisiae deletion strains, locus YLR330W, strain CHS5, hits give low values 1.01 | S. cerevisiae deletion strains, locus YLR342W, strain FKS1 (second series), hits give low values 1.11 | S. cerevisiae deletion strains, locus YLR342W, strain FKS1, hits give low values 1.01 | S. cerevisiae deletion strains, locus YLR357W, strain rsc2, hits give low values 1.1 | S. cerevisiae deletion strains, locus YLR370C, strain arc18, hits give low values 1.01 | S. cerevisiae deletion strains, locus YLR371W, strain rom2, hits give low values 1.02 | S. cerevisiae deletion strains, locus YLR384C, strain iki3, hits give low values 1.02 | S. cerevisiae deletion strains, locus YLR418C, strain cdc73, hits give low values 0.943 | S. cerevisiae deletion strains, locus YML016C, strain PPZ1, hits give low values 1.01 | S. cerevisiae deletion strains, locus YML032C, strain rad52, hits give low values 1.05 | S. cerevisiae deletion strains, locus YML120C, strain ndi1, hits give low values 1.01 | S. cerevisiae deletion strains, locus YML124C, strain tub3, hits give low values 1.01 | S. cerevisiae deletion strains, locus YMR058W, strain fet3, hits give low values 1.01 | S. cerevisiae deletion strains, locus YMR078C, strain ctf18, hits give low values 1.02 | S. cerevisiae deletion strains, locus YMR125W, strain sto1, hits give low values 1.04 | S. cerevisiae deletion strains, locus YMR129W, hits give low values 0.973 | S. cerevisiae deletion strains, locus YMR205C, strain PFK2, hits give low values 1.02 | S. cerevisiae deletion strains, locus YMR223W, strain ubp8, hits give low values 1.04 | S. cerevisiae deletion strains, locus YMR231W, strain pep5, hits give low values 1.01 | S. cerevisiae deletion strains, locus YMR263W, strain SAP30, hits give low values 1.01 | S. cerevisiae deletion strains, locus YMR307W, strain GAS1, hits give low values 1.02 and 0.997 | S. cerevisiae deletion strains, locus YNL067W, strain RPL9B, hits give low values 1.01 | S. cerevisiae deletion strains, locus YNL071W, strain lat1, hits give low values 1.01 | S. cerevisiae deletion strains, locus YNL128W, strain TEP1, hits give low values 0.988 | S. cerevisiae deletion strains, locus YNL153C, strain GIM3, hits give low values 1.01 and 1.03 | S. cerevisiae deletion strains, locus YNL175C, strain NOP13, hits give low values 1 | S. cerevisiae deletion strains, locus YNL197C, strain WHI3, hits give low values 0.996 | S. cerevisiae deletion strains, locus YNL209W, strain ssb2, hits give low values 1 | S. cerevisiae deletion strains, locus YNL224C, strain SQS1, hits give low values 1 | S. cerevisiae deletion strains, locus YNL233W, strain BNI4, hits give low values 1.02 | S. cerevisiae deletion strains, locus YNL248C, strain rpa49, hits give low values 1.01 | S. cerevisiae deletion strains, locus YNL250W, strain rad50, hits give low values 1 | S. cerevisiae deletion strains, locus YNL271C, strain bni1, hits give low values 1.02 | S. cerevisiae deletion strains, locus YNL298W, strain CLA4, hits give low values 1.01 | S. cerevisiae deletion strains, locus YNL307C, strain MCK1, hits give low values 1.05 | S. cerevisiae deletion strains, locus YNL322C, strain KRE1 (second series), hits give low values 1 | S. cerevisiae deletion strains, locus YNL322C, strain KRE1, hits give low values 1.01 and 1.02 | S. cerevisiae deletion strains, locus YNR049C, strain mso1, hits give low values 1.01 | S. cerevisiae deletion strains, locus YNR052C, strain pop2, hits give low values 1.01 | S. cerevisiae deletion strains, locus YOL006C, strain TOP1, hits give low values 1.04 | S. cerevisiae deletion strains, locus YOL012C, strain htz1 0.927 | S. cerevisiae deletion strains, locus YOL147C, strain pex11, hits give low values 1.01 | S. cerevisiae deletion strains, locus YOR001W, strain rrp6, hits give low values 0.99 | S. cerevisiae deletion strains, locus YOR061W, strain CKA2, hits give low values 1.01 | S. cerevisiae deletion strains, locus YOR069W, strain VPS5, hits give low values 1.02 | S. cerevisiae deletion strains, locus YOR070C, strain gyp1, hits give low values 1 | S. cerevisiae deletion strains, locus YOR080W, strain dia2, hits give low values 1 | S. cerevisiae deletion strains, locus YOR083W, strain WHI5 (second series), hits give low values 1.02 | S. cerevisiae deletion strains, locus YOR083W, strain WHI5, hits give low values 0.971 | S. cerevisiae deletion strains, locus YOR106W, strain vam3, hits give low values 0.991 | S. cerevisiae deletion strains, locus YOR136W, strain idh2, hits give low values 1.01 | S. cerevisiae deletion strains, locus YOR144C, strain elg1, hits give low values 1 | S. cerevisiae deletion strains, locus YOR184W, strain ser1, hits give low values 1.06 | S. cerevisiae deletion strains, locus YOR265W, strain rbl2, hits give low values 1.01 | S. cerevisiae deletion strains, locus YOR270C, strain vph1, hits give low values 1.01 | S. cerevisiae deletion strains, locus YOR290C, strain snf2, hits give low values 0.993 | S. cerevisiae deletion strains, locus YOR316C, strain cot1, hits give low values 1.02 | S. cerevisiae deletion strains, locus YPL051W, strain arl3, hits give low values 0.989 | S. cerevisiae deletion strains, locus YPL055C, strain LGE1, hits give low values 0.952 and 1.01 | S. cerevisiae deletion strains, locus YPL078C, strain atp4, hits give low values 0.983 | S. cerevisiae deletion strains, locus YPL106C, strain sse1, hits give low values 1.02 | S. cerevisiae deletion strains, locus YPL240C, strain hsp82, hits give low values 0.991 | S. cerevisiae deletion strains, locus YPL241C, strain CIN2, hits give low values 1.02 and 1 | S. cerevisiae deletion strains, locus YPR119W, strain clb2, hits give low values 1 | S. cerevisiae deletion strains, locus YPR141C, strain kar3, hits give low values 1.01 | S. cerevisiae deletion strains, locus YPR163C, strain tif3, hits give low values 1.01 | S. cerevisiae deletion strains, locus YPR167C, strain met16, hits give low values 1.01 | S. cerevisiae deletion strains, strain wtn01, hits give low values 0.982 | S. cerevisiae strains, strain wild type, hits give low values 1.03

— PubChem BioAssay AID1159580 (chemical genetic matrix, 2015)
